Laboratory results as given in PubChem BioAssay (NCI).
Compounds without any hit were thinned out: in the full panel of roughly 83,000, 20% have a hit.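 Percent growth is the endpoint: 0 to 100 indicates growth inhibition (40 means 60% inhibition), 0 means no net growth, and negative values indicate cell death.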 The source made the active and inactive calls. Rule for the calls: active = growth percent below 10; inactive = the rest.

Experiments:
Assay in all cases: NCI-60 one-dose screen, 48 h (100 = growth as untreated, 0 = no growth, -100 = all killed)
Settings in all cases: 10 µM
NCI-H23 lung = test system: NCI-H23 lung
NCI-H226 lung = test system: NCI-H226 lung
NCI-H322M lung = test system: NCI-H322M lung
HOP-62 NSCLC = test system: HOP-62 NSCLC
NCI-H460 lung = test system: NCI-H460 lung
HOP-92 NSCLC = test system: HOP-92 NSCLC
NCI-H522 lung = test system: NCI-H522 lung
A549/ATCC NSCLC = test system: A549/ATCC NSCLC
786-0 renal = test system: 786-0 renal
COLO 205 colon = test system: COLO 205 colon
DU-145 prostate = test system: DU-145 prostate
K-562 leukemia = test system: K-562 leukemia
MALME-3M melanoma = test system: MALME-3M melanoma
MDA-MB-231 breast = test system: MDA-MB-231 breast
RXF 393 renal = test system: RXF 393 renal
SF-268 CNS = test system: SF-268 CNS
SF-295 CNS = test system: SF-295 CNS
SF-539 CNS = test system: SF-539 CNS
UACC-257 melanoma = test system: UACC-257 melanoma
M14 melanoma = test system: M14 melanoma

Measured: growth

COc1cc(C2CC(=O)Nc3c2c(C)nn3-c2nc3ccccc3[nH]2)cc(OC)c1O (stereo not given)
inactive: NCI-H23 lung 36.8% | NCI-H226 lung 66% | NCI-H322M lung 80.4% | HOP-62 NSCLC 88.6% | NCI-H460 lung 36.2% | HOP-92 NSCLC 32% | NCI-H522 lung 64.8% | A549/ATCC NSCLC 40.1% | 786-0 renal 53.1% | COLO 205 colon 106% | DU-145 prostate 96.4% | K-562 leukemia 75.7% | MALME-3M melanoma 47.3% | RXF 393 renal 10.4% | SF-268 CNS 40.1% | SF-539 CNS 72.8% | UACC-257 melanoma 44.4%
active: MDA-MB-231 breast 7.76% | SF-295 CNS -34.2% | M14 melanoma 9.64%

C=CCOc1ccc2c(c1)CC[C@@H]1[C@@H]2CC[C@]2(C)C(=O)/C(=N/O)C[C@@H]12
active: HOP-92 NSCLC -5.15% | MDA-MB-231 breast 9.69% | RXF 393 renal 1.96%
inactive: NCI-H23 lung 60.1% | NCI-H226 lung 76.2% | NCI-H322M lung 50.9% | HOP-62 NSCLC 56.7% | NCI-H460 lung 64% | NCI-H522 lung 44.5% | A549/ATCC NSCLC 58.5% | 786-0 renal 47.3% | COLO 205 colon 40.8% | DU-145 prostate 21.8% | K-562 leukemia 19.5% | MALME-3M melanoma 74.4% | SF-268 CNS 43.8% | SF-295 CNS 78.7% | SF-539 CNS 86.6% | UACC-257 melanoma 76.5% | M14 melanoma 61.3%

CCC(CCNc1cc(OC)cc2cccnc12)CN1C(=O)c2ccccc2C1=O (stereo not given)
inactive: NCI-H23 lung 91.3% | NCI-H226 lung 98.9% | NCI-H322M lung 112% | HOP-62 NSCLC 102% | NCI-H460 lung 138% | HOP-92 NSCLC 93% | NCI-H522 lung 87.5% | A549/ATCC NSCLC 105% | 786-0 renal 104% | COLO 205 colon 113% | DU-145 prostate 118% | K-562 leukemia 101% | MALME-3M melanoma 132% | MDA-MB-231 breast 96% | RXF 393 renal 117% | SF-268 CNS 98.7% | SF-295 CNS 106% | SF-539 CNS 106% | UACC-257 melanoma 119% | M14 melanoma 117%

Cc1cc(C)c(C(=O)OC(C)CNC2CCCCC2)c(C)c1 (stereo not given)
inactive: NCI-H23 lung 94.1% | NCI-H226 lung 99.6% | NCI-H322M lung 95.4% | HOP-62 NSCLC 85.7% | NCI-H460 lung 98% | HOP-92 NSCLC 51.9% | NCI-H522 lung 99.4% | A549/ATCC NSCLC 102% | 786-0 renal 93.2% | COLO 205 colon 96.8% | DU-145 prostate 106% | K-562 leukemia 81.2% | MALME-3M melanoma 108% | MDA-MB-231 breast 102% | RXF 393 renal 105% | SF-268 CNS 99.7% | SF-295 CNS 97.7% | SF-539 CNS 99.2% | UACC-257 melanoma 97.7% | M14 melanoma 90.5%

CCC(OC(=O)CC(C)C)c1ccccc1 (stereo not given)
inactive: NCI-H23 lung 98.8% | NCI-H226 lung 89.4% | NCI-H322M lung 93.3% | HOP-62 NSCLC 96.3% | NCI-H460 lung 105% | HOP-92 NSCLC 92.8% | NCI-H522 lung 71.8% | A549/ATCC NSCLC 80.6% | 786-0 renal 95.2% | COLO 205 colon 107% | DU-145 prostate 103% | K-562 leukemia 99.6% | MALME-3M melanoma 110% | MDA-MB-231 breast 106% | RXF 393 renal 98.2% | SF-268 CNS 93.7% | SF-295 CNS 94.7% | SF-539 CNS 98.4% | UACC-257 melanoma 80.6% | M14 melanoma 102%

CCNC(=S)NN
inactive: NCI-H23 lung 93.1% | NCI-H226 lung 99.1% | NCI-H322M lung 78.7% | HOP-62 NSCLC 76.2% | NCI-H460 lung 95.6% | HOP-92 NSCLC 87.3% | NCI-H522 lung 105% | A549/ATCC NSCLC 72.5% | 786-0 renal 99.5% | COLO 205 colon 106% | DU-145 prostate 97.9% | K-562 leukemia 43.9% | MALME-3M melanoma 70.4% | MDA-MB-231 breast 90.5% | RXF 393 renal 100% | SF-268 CNS 103% | SF-295 CNS 89.4% | SF-539 CNS 100% | UACC-257 melanoma 56.8% | M14 melanoma 87.2%

C[C@]12CC[C@H]3[C@@H](CC=C4C[C@@H](O)CC[C@@]43C)[C@@H]1CC[C@@H]2C(=O)C/C=N/O
inactive: NCI-H23 lung 86.6% | NCI-H226 lung 107% | NCI-H322M lung 88.5% | HOP-62 NSCLC 76.8% | NCI-H460 lung 97.9% | HOP-92 NSCLC 54.9% | NCI-H522 lung 79.4% | A549/ATCC NSCLC 89.5% | 786-0 renal 90.8% | COLO 205 colon 101% | DU-145 prostate 99.5% | K-562 leukemia 78.1% | MALME-3M melanoma 84% | MDA-MB-231 breast 103% | RXF 393 renal 96.2% | SF-268 CNS 92.2% | SF-295 CNS 97.2% | SF-539 CNS 91.6% | UACC-257 melanoma 99.5% | M14 melanoma 95.7%

CCn1nc(-c2ccc(C(=O)OC)cc2)nc2c(=O)n(C)c(=O)nc1-2
inactive: NCI-H23 lung 104% | NCI-H226 lung 33.5% | NCI-H322M lung 45.4% | NCI-H460 lung 47.8% | NCI-H522 lung 77% | A549/ATCC NSCLC 35.8% | COLO 205 colon 87.2% | DU-145 prostate 77.6% | K-562 leukemia 80.9% | MALME-3M melanoma 29.1% | MDA-MB-231 breast 15.8% | RXF 393 renal 13.9% | SF-268 CNS 60.7% | SF-295 CNS 36.8% | UACC-257 melanoma 105% | M14 melanoma 78.3%
active: HOP-62 NSCLC -1.34% | HOP-92 NSCLC -13.1% | 786-0 renal -18.7% | SF-539 CNS 2.03%

Cc1ccc(C)c2c1sc1nc3n[nH]c(N)c3c(=N)n12
inactive: NCI-H23 lung 107% | NCI-H226 lung 105% | NCI-H322M lung 113% | HOP-62 NSCLC 104% | NCI-H460 lung 107% | HOP-92 NSCLC 97.2% | NCI-H522 lung 87.4% | A549/ATCC NSCLC 106% | 786-0 renal 111% | COLO 205 colon 112% | DU-145 prostate 111% | K-562 leukemia 98.3% | MALME-3M melanoma 128% | MDA-MB-231 breast 101% | RXF 393 renal 112% | SF-268 CNS 109% | SF-295 CNS 106% | SF-539 CNS 101% | UACC-257 melanoma 104% | M14 melanoma 108%

O=C(COc1ccc(-c2nc3ccccc3[nH]2)cc1)N=Nc1c(O)[nH]c2ccccc12
inactive: NCI-H23 lung 106% | NCI-H226 lung 116% | NCI-H322M lung 96.1% | HOP-62 NSCLC 105% | NCI-H460 lung 97.8% | HOP-92 NSCLC 79.8% | NCI-H522 lung 94% | A549/ATCC NSCLC 106% | 786-0 renal 96.8% | COLO 205 colon 92.4% | DU-145 prostate 101% | K-562 leukemia 44.8% | MALME-3M melanoma 80.9% | MDA-MB-231 breast 84.5% | RXF 393 renal 107% | SF-268 CNS 98.3% | SF-295 CNS 102% | SF-539 CNS 106% | UACC-257 melanoma 110% | M14 melanoma 116%

O=S(=O)(O)C1(O)CCCCC1
inactive: NCI-H23 lung 93.3% | NCI-H226 lung 95.4% | NCI-H322M lung 89.5% | HOP-62 NSCLC 81.8% | NCI-H460 lung 48% | HOP-92 NSCLC 101% | NCI-H522 lung 91.7% | A549/ATCC NSCLC 98.9% | 786-0 renal 102% | COLO 205 colon 96.1% | DU-145 prostate 54.1% | K-562 leukemia 85.3% | MALME-3M melanoma 86.9% | MDA-MB-231 breast 84.4% | RXF 393 renal 89.4% | SF-268 CNS 104% | SF-295 CNS 82.5% | SF-539 CNS 84% | UACC-257 melanoma 102% | M14 melanoma 91.2%

O=c1cc(CSc2nnc(-c3ccccc3)n2-c2ccc(F)cc2)c2ccc3ccccc3c2o1
inactive: NCI-H23 lung 83.6% | NCI-H226 lung 81.4% | NCI-H322M lung 91.8% | HOP-62 NSCLC 92.8% | NCI-H460 lung 100% | HOP-92 NSCLC 83.5% | NCI-H522 lung 74.1% | A549/ATCC NSCLC 99.2% | 786-0 renal 102% | COLO 205 colon 91.3% | DU-145 prostate 109% | K-562 leukemia 82.9% | MALME-3M melanoma 97% | MDA-MB-231 breast 91.1% | RXF 393 renal 108% | SF-268 CNS 93.8% | SF-295 CNS 95.9% | SF-539 CNS 98.7% | UACC-257 melanoma 103% | M14 melanoma 102%

CC(C)(C)c1ccc(OCCCCCCN2CCNCC2)cc1
active: 786-0 renal -50.7% | COLO 205 colon -66.7% | K-562 leukemia 0.864%
inactive: NCI-H23 lung 61.5% | NCI-H226 lung 73.4% | NCI-H322M lung 85.1% | HOP-62 NSCLC 67.8% | NCI-H460 lung 35.4% | HOP-92 NSCLC 16.8% | NCI-H522 lung 66.2% | A549/ATCC NSCLC 55.1% | DU-145 prostate 86.2% | MALME-3M melanoma 60.6% | MDA-MB-231 breast 36.4% | RXF 393 renal 46.2% | SF-268 CNS 78.2% | SF-295 CNS 57.7% | SF-539 CNS 68.9% | UACC-257 melanoma 93.6% | M14 melanoma 22.6%

CCOc1ccc(-n2cc(-c3ccc(N(C)C)cc3)[n+]3c2CCCCC3)cc1
inactive: NCI-H226 lung 18.6% | NCI-H322M lung 45.3% | A549/ATCC NSCLC 22.4% | 786-0 renal 20.7% | DU-145 prostate 25.7% | MDA-MB-231 breast 19.4% | RXF 393 renal 39.7% | SF-268 CNS 29.1% | SF-539 CNS 26.6% | M14 melanoma 10.4%
active: NCI-H23 lung 0.183% | HOP-62 NSCLC 3.02% | NCI-H460 lung 5.52% | HOP-92 NSCLC -8.52% | NCI-H522 lung -0.392% | COLO 205 colon -68.6% | K-562 leukemia 9.14% | MALME-3M melanoma 2.39% | SF-295 CNS -14.7% | UACC-257 melanoma -12.6%

CN(C1c2ccccc2Oc2ccccc21)S(=O)(=O)c1cc(Cl)ccc1Cl
active: NCI-H522 lung 3.68%
inactive: NCI-H23 lung 69.8% | NCI-H226 lung 62.7% | NCI-H322M lung 78.4% | HOP-62 NSCLC 48.6% | NCI-H460 lung 34.5% | HOP-92 NSCLC 34.8% | A549/ATCC NSCLC 52.4% | 786-0 renal 64.1% | COLO 205 colon 53% | DU-145 prostate 78.2% | K-562 leukemia 14.9% | MALME-3M melanoma 54.3% | MDA-MB-231 breast 69.7% | RXF 393 renal 73.5% | SF-268 CNS 68.6% | SF-295 CNS 29.1% | SF-539 CNS 60.6% | UACC-257 melanoma 63.6% | M14 melanoma 39.2%
